Results: PubChem BioAssay (Tox21)
Where “and” joins values, the source holds several entries; their conditions need not be identical. Identical values can stand only once. Results filed as inconclusive are left out. The source holds several records for some structures; these can differ, active in one and inactive in another. Calls of active or inactive are those of the source. Unless noted, calls come from the whole dose curve; as a rule, active = well fitted curve in the direction sought with a large enough effect in the repeat runs; inconclusive = weak or mixed curves; inactive = no such curve, though single readings can be large; an effect the other way counts as inactive or inconclusive.

Experiments:
[1] = qHTS assay to identify small molecule agonists of the hypoxia (HIF-1) signaling pathway - cell viability counter screen (AID 1224844; calls by dose curve; note: nearly all actives have a fitted effect of over 50% in size; note: potency is the fitted concentration of half-maximal effect); settings: HRE-bla ME-180 viability, CellTiter-Glo luminescence, 17 h; series mostly up to 76.8 µM
How it was run: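 Cytotoxicity measured by CellTiter-Glo ATP luminescence in the wells also read for beta-lactamase signal. Cells were HRE-bla ME-180 (2,000/well, 0.5% dialyzed FBS), exposed to compounds for 17 h at 37C.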

[2] = qHTS assay to identify small molecule agonists of H2AX (AID 1224845; active = well fitted activation curve with a large enough effect in the signal ratio in the repeat runs, not every such curve was filed as active; the % refers to the signal ratio; note: potency is the fitted concentration of half-maximal effect); settings: CHO-K1 phospho-H2AX Ser139 HTRF, 3 h; series mostly up to 154 µM
How it was run: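 Wild-type CHO-K1 cells, plated overnight, exposed 3hr at 37C to 15 concentrations (0.76% DMSO final). Lysed, then HTRF anti-pH2AX (S139) cryptate and anti-H2AX-d2 antibodies, 24 hr room temperature; 665/620 nm emission read.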

[3] = qHTS assay to identify small molecule agonists of H2AX - cell viability counter screen (AID 1224847; calls by dose curve; note: nearly all actives have a fitted effect of over 30% in size; note: potency is the fitted concentration of half-maximal effect); settings: CHO-K1 viability, CellTiter-Glo luminescence, 3 h; series mostly up to 154 µM
How it was run: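 We seed wild-type CHO-K1 cells overnight, treat them for 3 hr at 37C with compounds in 15-concentration series, and quantify remaining viability by CellTiter-Glo luminescence.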

[4] = qHTS assay to identify small molecule antagonists of the estrogen related receptor (ERR) signaling pathway from Tox21 library (AID 1224848); settings: ERR reporter cell line, luciferase antagonist mode, 18 h; series mostly up to 92.4 µM; note: nearly all actives have a fitted effect of over 50% in size; note: potency is the fitted concentration of half-maximal effect
How it was run: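 Quantitative high-throughput format: ERR reporter cells (2,000/well) pre-incubated 6 h, treated 18 h at 37 C with compounds in DMSO alongside positive and negative controls, then read by ONE-Glo luminescence.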

[5] = qHTS assay to identify small molecule agonists of the estrogen related receptor (ERR) signaling pathway from Tox21 library (AID 1224849; calls by dose curve; note: nearly all actives have a fitted effect of over 15% in size); settings: ERR reporter cell line, ONE-Glo luciferase, 18 h; at 92.4 µM (top of the series) unless noted
How it was run: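 Luminescent agonist read-out (One-Glo, 30-minute room-temperature incubation) following 18-hour compound treatment at 37 C of the ERR cell line, which had been plated 6 hours before dosing.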

[6] = qHTS RealTime-Glo MT Cell Viability Assay in HepG2 cells - 24 hour (AID 1224867); settings: RealTime-Glo luminescence; series mostly up to 76.8 µM; note: nearly all actives have a fitted effect of over 50% in size; note: potency is the fitted concentration of half-maximal effect
How it was run: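 qHTS, HepG2, 600 cells/well, RealTime-Glo (NanoLuc + prosubstrate) added with cells; 5 h preincubation; DMSO compound addition; 37 C; luminescence at 0/8/16/24/32/40 h.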

[7] = qHTS RealTime-Glo MT Cell Viability Assay in HEK293 cells - 32 hour (AID 1224868); settings: RealTime-Glo luminescence; series mostly up to 76.8 µM; note: nearly all actives have a fitted effect of over 50% in size; note: potency is the fitted concentration of half-maximal effect
How it was run: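 Assay medium contained NanoLuc luciferase plus cell-permeant prosubstrate, added with HEK293 cells at 600 cells/well. After 5 h at 37 C/5% CO2 compounds were added; plates stayed at 37 C for 40 h with serial luminescence reads.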

[8] = A CellTox Green Cytotoxicity Assay to monitor cytotoxicity in HEK293 cells - 0 hour (AID 1224869); settings: CellTox Green fluorescence; series mostly up to 76.8 µM; note: nearly all actives have a fitted effect of over 50% in size
How it was run: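 Fluorescence from a DNA-binding dye excluded by viable cells was measured repeatedly in the same HEK293 wells (600 cells/well) during continuous compound exposure at 37 C. Each assay gives one read point: 0, 8, 16, 24, 32 or 40 h.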

[9] = qHTS RealTime-Glo MT Cell Viability Assay in HepG2 cells - 40 hour (AID 1224870); settings: RealTime-Glo luminescence; series mostly up to 76.8 µM; note: nearly all actives have a fitted effect of over 50% in size; note: potency is the fitted concentration of half-maximal effect
How it was run: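 HepG2 cells (600/well) mixed with RealTime-Glo MT reagent, settled 5 h at 37 C/5% CO2 before compound addition. Nonlytic NanoLuc luminescence from viable-cell prosubstrate reduction read repeatedly during 40 h treatment at 37 C.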
% is set by controls: 0 for no effect and ±100 for the full control effect.

CCCCN(CCCC)C(=S)[S-].CCCCN(CCCC)C(=S)[S-].[Zn+2]
active: Potency [1] 15.5 µM | Potency [3] 80 µM | Potency [4] 12.2 µM | Potency [6] 34.7 µM | Potency [7] 11 µM | Potency [9] 24.5 µM
inactive: Potency [2] | activity change, positive = activation [5] -74.5% | Potency [8]

COC(=O)N(C(=O)N1CO[C@@]2(C(=O)OC)Cc3cc(Cl)ccc3C2=N1)c1ccc(OC(F)(F)F)cc1
active: Potency [4] 8.35 µM
inactive: Potency [1] | Potency [2] | Potency [3] | activity change, positive = activation [5] -47.5% | Potency [6] | Potency [8] | Potency [9]

CCCN(CCC)c1c([N+](=O)[O-])cc(S(N)(=O)=O)cc1[N+](=O)[O-]
active: Potency [1] 37 µM | Potency [2] 101 µM | Potency [4] 48.6 µM | Potency [6] 43.6 µM | Potency [7] 18.5 µM | Potency [9] 49 µM
inactive: activity change, positive = activation [5] -56.8% | Potency [8]

O=[N+]([O-])c1cc(C(F)(F)F)c(Cl)c([N+](=O)[O-])c1Cl
inactive: activity change, positive = activation [5] -73.4% | Potency [8]
active: Potency [1] 7.76 µM | Potency [2] 31.8 µM | Potency [4] 27.3 µM | Potency [6] 21.9 µM | Potency [7] 5.49 µM | Potency [9] 13.8 µM

CCCCCCCCCCCCCN1CC(C)OC(C)C1 (configuration not stated)
inactive: Potency [1] | Potency [2] | Potency [3] | Potency [6] | Potency [7] | Potency [8] | Potency [9]

CC(C)CC(C)(c1ccc(O)cc1)c1ccc(O)cc1
active: Potency [3] 101 µM and 89.8 µM | Potency [7] 39 µM
54.6 µM (active) and inactive: Potency [4]
inactive: Potency [1] | Potency [2] | activity change, positive = activation [5] -67.3% and -18.5% | Potency [8] | Potency [9]

C[C@H]1CC[C@@H]2[C@@H](C)[C@H]3[C@H](C[C@H]4[C@@H]5CC=C6CC(O[C@@H]7O[C@H](CO)[C@H](O)[C@H](O[C@@H]8O[C@H](CO)[C@@H](O)[C@H](O)[C@H]8O)[C@H]7O[C@H]7O[C@@H](C)[C@H](O)[C@@H](O)[C@H]7O)CC[C@]6(C)[C@H]5CC[C@]34C)N2C1 (some centres not stated)
inactive: Potency [2] | activity change, positive = activation [5] -50.4% | Potency [8]
active: Potency [1] 16 µM | Potency [3] 32.9 µM | Potency [6] 50.6 µM | Potency [7] 14.3 µM | Potency [9] 56.7 µM

CC(=O)C(Cl)(Cl)Cl
inactive: Potency [1] | Potency [2] | activity change, positive = activation [5] -67.8% | Potency [6] | Potency [8] | Potency [9]
active: Potency [3] 30.8 µM | Potency [4] 5.9 µM

CCOC(=O)OC1=C(c2cc(C)ccc2C)C(=O)NC12CCC(OC)CC2 (configuration not stated)
inactive: Potency [1] | Potency [2] | Potency [3] | Potency [6] | Potency [7] | Potency [8] | Potency [9]

c1ccc2c(c1)[nH]c1cnccc12
inactive: Potency [1] | Potency [2] | Potency [3] | Potency [6] | Potency [7] | Potency [8] | Potency [9]

C[C@@H]1CC[C@@]2(OC1)O[C@H]1[C@@H](O)[C@H]3[C@@H]4CC[C@H]5C[C@@H](O[C@@H]6O[C@H](CO)[C@H](O[C@@H]7O[C@H](CO)[C@@H](O)[C@H](O[C@@H]8OC[C@@H](O)[C@H](O)[C@H]8O)[C@H]7O[C@@H]7O[C@H](CO)[C@@H](O)[C@H](O[C@@H]8O[C@H](CO)[C@@H](O)[C@H](O)[C@H]8O)[C@H]7O)[C@H](O)[C@H]6O)[C@H](O)C[C@]5(C)[C@H]4CC[C@]3(C)[C@H]1[C@@H]2C
inactive: Potency [2] | activity change, positive = activation [5] -74.6% | Potency [8]
active: Potency [1] 11.6 µM | Potency [4] 23 µM | Potency [6] 20.7 µM | Potency [7] 11.6 µM | Potency [9] 26.1 µM

N#Cc1ccc(O)cc1
inactive: Potency [1] | Potency [2] | Potency [3] | Potency [6] | Potency [7] | Potency [8] | Potency [9]

CC1(C)[C@H](C(=O)O[C@H](C#N)c2cccc(Oc3ccccc3)c2)[C@@H]1/C=C(\Cl)C(F)(F)F
inactive: Potency [1] | Potency [2] | Potency [3] | Potency [6] | Potency [7] | Potency [8] | Potency [9]

CN(CCCC(=O)c1cccnc1)N=O
inactive: Potency [1] | Potency [2] | Potency [3] | Potency [6] | Potency [7] | Potency [8]

CC(C)OS(C)(=O)=O
inactive: Potency [1] | Potency [2] | Potency [3] | Potency [6] | Potency [7] | Potency [8] | Potency [9]

CC1(C)C(/C=C(\Cl)C(F)(F)F)C1C(=O)OC(C#N)c1cccc(Oc2ccccc2)c1 (configuration not stated)
inactive: Potency [1] | Potency [2] | Potency [3] | Potency [6] | Potency [8] | Potency [9]

CC(C)[C@H](C(=O)OC(C#N)c1cccc(Oc2ccccc2)c1)c1ccc(OC(F)F)cc1 (some centres not stated)
inactive: Potency [1] | Potency [2] | activity change, positive = activation [5] -19.1% | Potency [6] | Potency [7] | Potency [8] | Potency [9]
active: Potency [4] 15.4 µM

ClCc1ccc(Cl)cc1Cl
inactive: Potency [1] | Potency [2] | Potency [3] | Potency [6] | Potency [8] | Potency [9]

O=C(Nc1ccc2[nH]ccc2c1)c1cc2cc(F)ccc2n1Cc1cccc(F)c1
inactive: Potency [2] | activity change, positive = activation [5] -52.2% | Potency [7] | Potency [8]
active: Potency [1] 43.6 µM | Potency [4] 6.11 µM

CCC(C)(C)C(=O)OC1=C(c2ccc(Cl)cc2Cl)C(=O)OC12CCCCC2
active: Potency [1] 49 µM
inactive: Potency [2] | Potency [4] | Potency [6] | Potency [8] | Potency [9]

CC(=O)[O-].CC(=O)[O-].[Hg+2]
active: Potency [1] 3.47 µM | Potency [3] 6.35 µM | Potency [6] 2.19 µM | Potency [9] 2.45 µM
inactive: Potency [8]

CN(C)CCc1c[nH]c2ccc(O)cc12
inactive: Potency [1] | Potency [3] | Potency [6] | Potency [7] | Potency [8] | Potency [9]

CC(C)(c1ccc(O)c(-c2ccccc2)c1)c1ccc(O)c(-c2ccccc2)c1
active: Potency [1] 17.4 µM | Potency [3] 25.3 µM | Potency [4] 24.3 µM | Potency [6] 49 µM | Potency [7] 21.9 µM
inactive: activity change, positive = activation [5] -69.8% | Potency [8]

CCCCCCCCCCCCCCCC[n+]1ccccc1
57.5 µM (active) and inactive: Potency [1]
inactive: Potency [2] | Potency [8]

ClC1=C(Cl)C2(Cl)C3C(Cl)C(Cl)CC3C1(Cl)C2(Cl)Cl (configuration not stated)
active: Potency [1] 21.8 µM | Potency [2] 100 µM and 89.8 µM | Potency [4] 60.9 µM and 54.5 µM | Potency [7] 48.8 µM
inactive: activity change, positive = activation [5] -78.9% and -65.6% | Potency [8]
